Experimental data as given in PubChem BioAssay AID2314 (National Center for Advancing Translational Sciences (NCATS), 2010).
Screen size: about 300,000 compounds; about 37,000 (12%) were called active. Rule as the data show it: active = max response mostly above about 13% (no sharp cut-off); inactive = mostly below about 14%. The sample as a whole holds a higher share of actives than the screen did.

assay: Cycloheximide Counterscreen for Small Molecule Inhibitors of Shiga Toxin; conditions: cell reporter, cycloheximide protein synthesis inhibition counterscreen; hits give high values; also: read at 38.3 µM for the half of the compounds with a filed dose; 0% is about no effect

| SMILES | max response |
| --- | --- |
| Cc1ccc(Oc2cnn(-c3ccccc3)c(=O)c2Br)cc1 | 12.3% (inactive) |
| COc1ccc(-c2noc(CCCC(=O)NC3CCCC3)n2)cc1OC | 3.35% (inactive) |
| O=C(NCCO)C(=O)NCC(c1ccc2c(c1)OCO2)N1CCN(c2ccc(F)cc2)CC1 (stereo unspecified) | -1.46% (inactive) |
| CN(C)c1ccc(/C=N/NC(=O)C(O)c2ccc(Br)cc2)cc1 (stereo unspecified) | 8.48% (inactive) |
| CCc1ccc2nc(Nc3ncc(C(C)=O)c(C)n3)nc(C)c2c1 | 4.49% (inactive) |
| O=C(/C=C/c1cnc2ccccc2n1)NC1CCCCCC1 | 49.7% (active) |
| C=C(C)C(=O)Nc1cccc(C2=NOC3(C2)C[C@H](C(N)=O)N(C(=O)C(c2ccccc2)c2ccccc2)C3)c1 (stereo partly specified) | -6.93% (inactive) |
| CCOCC(=O)NCc1ccc2c(c1)cc(C)n2C | 0.782% (inactive) |
| O=C(N/N=C/c1ccccc1O)C1CCCC1 | 28% (active) |
| CN1C(=O)[C@H]2[C@@H](C3CC3)N3C(=O)CN(Cc4ccccc4)C(=O)[C@@]3(C)[C@H]2C1=O | -0.826% (inactive) |
| Cc1ccc(Nc2ccc(C(N)=O)cc2[N+](=O)[O-])cc1 | 14.3% (active) |
| COC(=O)c1c(NC(=O)c2ccc(S(=O)(=O)N3CCOCC3)cc2)sc2c1CCN(C(C)C)C2 | -1.08% (inactive) |
| O=C(COC(=O)CNC(=O)c1ccco1)Nc1ccc(F)cc1 | -3.97% (inactive) |
| O=C(c1cc(-c2ccccc2O)on1)N1CCCC1 | 35% (active) |
| CC(=O)Nc1ccc(S(=O)(=O)N(C)CC(=O)NCCC2=CCCCC2)cc1 | 8.71% (inactive) |
| O=C(CC1NCCNC1=O)Nc1cc(Cl)cc(Cl)c1 (stereo unspecified) | -5.54% (inactive) |
| CCOc1ccc(S(=O)(=O)N2CCC(c3ccccc3)CC2)cc1C(=O)O | -3.04% (inactive) |
| O=C(c1c(F)cccc1Cl)N1CCN(S(=O)(=O)c2ccc3c(c2)OCCCO3)CC1 | -1.76% (inactive) |
| Cc1ccc(S(=O)(=O)/N=C(/Nc2ccccn2)c2ccc(Cl)cc2)cc1 | 18.6% (active) |
| CCCc1nc2oc3c(OCC)ncnc3c2c2c1COC(C)(C)C2 | -2.02% (inactive) |
| Cc1ccc(S(=O)(=O)NCc2cn3ccsc3n2)c(C)c1 | 2.86% (inactive) |
| Cc1cc(Cl)c(S(=O)(=O)NCC2CCCO2)cc1OCC(N)=O (stereo unspecified) | -0.524% (inactive) |
| COc1ccc(OCc2cc(C(=O)N3CCCC3)no2)c2ccccc12 | 65.1% (active) |
| CN(C)CCCNC(=S)N1CCN(c2nc(-c3ccccc3)cs2)CC1 | -1.66% (inactive) |

| SMILES | max response |
| --- | --- |
| O=C(NCCc1cccc(F)c1)C1CCCN(c2nc3ccccc3s2)C1 (stereo unspecified) | -3.33% (inactive) |
| Cc1ccc(C(=O)N/N=C\c2cc(Br)c(Br)o2)cn1 | 3.37% (inactive) |
| CCOc1ccc(OCCSc2nc3ccccc3n2CC(=O)O)cc1 | -2.45% (inactive) |
| COc1ccc(-n2cnc3cc(C(=O)NC4CCCC4)ccc32)cc1 | -1.06% (inactive) |
| COc1ccc(CCNS(=O)(=O)c2cccc3cccnc23)cc1OC | -1.86% (inactive) |
| Cc1ccc(NC(=O)Cc2nnc(SCC(=O)Nc3nncs3)n2C)cc1 | -3.09% (inactive) |
| NC(=O)c1oc2ccccc2c1NC(=O)CS(=O)(=O)c1ccccc1 | 14.9% (inactive) |
| COC(=O)c1ccc(CNC(=O)c2ccc3oc(C(C)C)nc3c2)cc1 | 49.5% (active) |
| Cc1c(C(=O)Nc2cccc(Cl)c2)cn2c(nc3ccccc32)c1C#N | -2.2% (inactive) |
| COc1cc(CN2CCCN(C)CC2)c([N+](=O)[O-])cc1OC | -2.2% (inactive) |
| CCC(=O)Nc1nc(C)c(C(=O)Nc2cccc(Cl)c2)s1 | 16.2% (active) |
| CC1CCN(c2ccc([N+](=O)[O-])c(SCCO)c2)CC1 | 1.83% (inactive) |
| O=C(Nc1cccc([N+](=O)[O-])c1)c1ccc2c(c1)OCO2 | 36.2% (active) |
| O=C(OCCN1C(=O)c2ccccc2C1=O)Oc1ccccc1 | -5.45% (inactive) |
| Cc1ccc2c(c1)N(CC(=O)NCC1CCCO1)C(=O)CO2 (stereo unspecified) | -1.04% (inactive) |
| Cc1cccc(C(=O)N2CCN(S(=O)(=O)N3CCCCC3)CC2)c1 | -2.15% (inactive) |
| Clc1ccc(N/N=C/c2cccs2)nn1 | 22.2% (active) |
| C/C(=N\Nc1cccc(C(=O)O)c1)c1ccc2c(c1)Nc1ccccc1S2 | 31.5% (active) |
| C[C@H](NC(=O)C1CC(=O)N(c2ccc3c(c2)OCCO3)C1)C(=O)N1CCC(C(=O)O)CC1 (stereo partly specified) | 7.17% (inactive) |
| O=C(NC1CCN(S(=O)(=O)c2ccc(F)cc2)CC1)c1ccccc1 | -0.862% (inactive) |
| O=C(CSc1n[nH]c(=O)n1-c1ccccc1)Nc1ccccc1C(F)(F)F | -2.47% (inactive) |
| CCc1cccc(C)c1N1C(=O)CN(Cc2ccccc2)C1=S | -2.45% (inactive) |
| COc1cccc(C(=O)NCCSc2ccc(Br)cc2)c1 | 3.16% (inactive) |
| CC(=O)c1cc(-c2ccccc2)n(CCC(=O)NC2CCCCCC2)c1C | -2.48% (inactive) |

| SMILES | max response |
| --- | --- |
| C=CCSc1nc(N)cc(=O)[nH]1 | 13.9% (inactive) |
| O=C(Nc1ccc2c(c1)OCCO2)c1ccoc1 | 35.3% (active) |
| CC(=O)Nc1cccc(C(=O)OCN2C(=O)c3ccccc3C2=O)c1 | -2.39% (inactive) |
| COc1ccccc1NC(=O)C1=C(C)Nc2nc3ccccc3n2C1c1cccs1 (stereo unspecified) | -6.14% (inactive) |
| CN(C)c1ccc(CNC2C3CC4CC(C3)CC2C4)cc1 (stereo unspecified) | -2.32% (inactive) |
| Cc1cc(-c2cccs2)nc(-n2cccc2)n1 | 16.4% (inactive) |
| Cc1cc(OCCCC(=O)NCCN2C(=O)S/C(=C\c3cccnc3)C2=O)ccc1Cl | -1.74% (inactive) |
| C=CCOc1ccc(/C=C2/C(=O)ON=C2C)cc1OCC | -0.862% (inactive) |
| Cn1c(/C(C#N)=C2/CCCCCN2)nc2ccccc21 | 9.03% (inactive) |
| CCOc1ccc(-n2c(SCC(N)=O)nnc2-c2ccco2)cc1 | -1.88% (inactive) |
| Cc1cc(C2=NNC(=Nc3ccc(S(=O)(=O)N4CCOCC4)cc3)SC2)c(C)n1CC1CCCO1 (stereo unspecified) | 19.4% (inactive) |
| C=CCSc1nc2c(c(=O)[nH]c(=O)n2C)n1Cc1ccccc1 | -3.59% (inactive) |
| CN(C)Cc1c(O)ccc2occ(C(O)c3ccccc3)c12 (stereo unspecified) | 17.6% (active) |
| COc1ccc(C(=O)Nc2ccccc2C(=O)N2CCN(c3ccccc3)CC2)cc1 | 11.6% (inactive) |
| COc1cc(NC(=O)c2cccs2)ccc1NC(=O)c1ccccc1Cl | 28.9% (active) |
| C=CCN1CN(S(=O)(=O)c2ccc(OC)cc2)c2nc3ccccc3nc21 | 15.9% (inactive) |
| COC(=O)c1ccc(NC(=O)CSc2nc(N)c(NC(=O)c3ccc(Br)o3)c(=O)[nH]2)cc1 | 9.86% (inactive) |
| COCc1ccc(CN2CCC(Oc3ccc(C(=O)NCc4ccccn4)cc3)CC2)o1 | 17.2% (inactive) |
| Cc1cc(CNC(=O)c2cccc([N+](=O)[O-])c2)c2ccccc2n1 | 18.3% (inactive) |
| Cc1c(NS(=O)(=O)c2ccc(NC3CCCC3)c([N+](=O)[O-])c2)c(=O)n(-c2ccccc2)n1C | -1.22% (inactive) |
| CSc1ncccc1C(=O)OCc1ccc(Br)cc1 | 36.2% (active) |
| COCCn1c(SCC(=O)N2CCCCCC2)nc2c(c1=O)SCC2 | 4.66% (inactive) |
| CCC(=O)c1ccc(OCC(O)Cn2nc(C)c(C(C)=O)c2C)cc1 (stereo unspecified) | -6.71% (inactive) |
| CN(C)c1nc(N)nc(CSc2ccccn2)n1 | 21.5% (active) |

| SMILES | max response |
| --- | --- |
| CCCOC(=O)Nc1ccccc1C(N)=O | -2.21% (inactive) |
| CC(C)c1ccc(NC(=O)NC2CCCCC2)cc1 | 44.1% (active) |
| O=C(CCc1ccccc1F)N1CCN(c2ccccc2)CC1 | 0.391% (inactive) |
| COc1cccc(-c2nc(S(=O)(=O)c3ccccc3)c(N3CCOCC3)o2)c1 | -1.61% (inactive) |
| O=C(NC(=S)Nc1ccc(S(=O)(=O)Nc2ncccn2)cc1)c1cccc(Br)c1 | 5.33% (inactive) |
| Cc1cccc(N(C(=O)c2csnn2)C(C(=O)NCc2ccccc2)c2ccncc2)c1 (stereo unspecified) | -3.2% (inactive) |
| COc1ccccc1C(=O)N/C(=C/c1ccc2c(c1)OCO2)C(=O)Nc1cccc(C(=O)O)c1 | -2.49% (inactive) |
| CCOC(=O)c1cc2cc3ccccc3cc2oc1=O | 21.6% (active) |
| Cc1ccc(S(=O)(=O)N2CCC(Oc3ccc(-n4cnnn4)cc3)CC2)cc1 | -4.88% (inactive) |
| CC1CCN(S(=O)(=O)c2ccc3c(c2)n(C)c(=O)n3C)CC1 | 2.78% (inactive) |
| COc1ccc(CC(=O)Nc2sc(Cc3ccccc3)c(C)c2C(N)=O)cc1 | -4.58% (inactive) |
| COc1ccc(C)cc1NC(=O)Nc1ccccc1SC | 0.774% (inactive) |
| Cc1cnc(NC(=O)Cn2cnc3c2c(=O)n(C)c(=O)n3C)s1 | -4.16% (inactive) |
| COc1cccc(C2SCC(=O)N2c2cccc(C)c2)c1OC (stereo unspecified) | -0.463% (inactive) |
| CCc1nc2cccnc2n1-c1ccc(C(=O)O)cc1 | -1.63% (inactive) |
| COc1ccccc1N1CCN(C(=O)c2ccc(NC3=NC4CS(=O)(=O)CC4S3)cc2)CC1 (stereo unspecified) | 6.59% (inactive) |
| CCOc1ccc(OCC)c(NC(=O)CCS(=O)(=O)c2ccc(C)cc2)c1 | -3.4% (inactive) |
| CN(Cc1ccccn1)Cc1nc(-c2ccc(Cl)cc2)no1 | 20% (active) |
| Cc1ccc(-c2cc(C(=O)N3CCC4(CC3)OCCO4)no2)cc1 | 24.4% (active) |
| Cc1ccnc(NC(=O)c2ccc(Cl)c([N+](=O)[O-])c2)c1 | 28.9% (active) |
| CN(C)S(=O)(=O)c1cccc(C(=O)OCC(=O)N2CCCC2=O)c1 | -2.94% (inactive) |
| CN1CCN(Cc2ccc(OC(F)(F)F)cc2)CC1 | -2.95% (inactive) |
| O=C(/C=C/c1ccc2c(c1)OCO2)NCc1ccc(F)cc1 | 9.99% (inactive) |
| CC(=O)c1cnc(-c2ccccc2)s1 | 35.2% (active) |
